# Reference: the supplement of paper PMC6555819
# Tested on: VDR:RXRa (NR concentration 270 nM, RXRa partner concentration 90 nM)
# Experiment: PBM binding z-score (relative to random genomic background probes); higher = stronger binding; sequences stand for … in GC…GCGATTGACAGCGTAGAATGAAGG
# Method: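 Protein-binding microarray (Agilent 4x180K custom design, double-stranded 60-nt probes: 5' GC cap, 34-nt variable region, 24-nt constant primer region; full probe sequence given). Purified or IVT nuclear receptor:RXRα heterodimers (3:1 NR:RXRα, mostly 270:90 nM) or homodimers were incubated for 1 h in PBS with 2% milk and no ligand, then detected with Alexa488 antibodies. Fluorescence from o1-orientation probes (~5 replicates averaged) was converted to z-scores against 500 random hg19 background probes. Variable regions are seed direct-repeat (DR0–DR5) sites, all their single-nucleotide variants and half-site ablations.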
row,Sequence,PBM binding z-score
1,ATCGAAAGGTCGACGAGGTGAGTATCCACCGTTT,5.24
2,CCGAGTAGGTAATGGGGCATTCAGGCAACGGTGA,-0.509
3,CGTTCAAGGTCAGCAGGTCAGTGAAAGCGACGTG,4.25
4,TATACAGGGTCAGAGGCCAGAGTACGAATGTCGA,3.24
5,TCTATTAGTTGATTCGGGCAACCGAAACAGCGGA,0.506
6,TGAATGAGGTTAGAGATCAGGGAACGTGGCGTCG,0.296
7,AAAGACAGGTGAGTGAAGGTAACTCAGCTGGACG,-0.172
8,GCTTACGGCTCAAAGGTTATAGCATGAATAGAAT,0.88
9,CCTTCCGGGTCAAGGTTATAGCACGGGTGGTACG,3.38
10,CCTACTGGGCCAAAAAGGACATTGATGCCGATAA,0.106
11,TCTTATAGGTAATACAGGTGAAAGTCGGCATCTA,1.36
12,TCAGGCAGGTGAAGGTAACTCAGGTACGCAGTCG,0.269
13,GGAACGAGGGCATTCGAGCTGATAGCATGGCGAT,0.809
14,GGAACGAGGGCAAAGTTGATGGCATCTGTCGACG,1.51
15,GGAACGAGGGCATTCGGGTTGATAGCATGGCGAT,4.61
16,ACTCGCAGGCCAAGTTTGGGTCACTCAAACAAAG,0.787
17,CCTACTGGGCCATTCAGAGCTCATTGATCATATG,-0.707
18,ATCTCTAGGTGACCAAGTTCAGTGAATGCCGAAC,4.77
19,ACAGGCAGGTGAGTGAAGGTAACTCAGCTGGACG,-0.417
20,CAAACTATGTCAAGAGGTCAAAGTCCGCTTCCCG,5.15

row,Sequence,PBM binding z-score
1,TTACCAAGGTGTGCTGAGGTCGTTGATCCAACTC,2.39
2,TCAAGTTGGTCAAAGGTCACACACTCGAAATGCG,5.58
3,GCTATGAGTTGAAAGGGCAACCGAATGATTCTCG,1.2
4,GCTTACGGGTCAATGGTTATAGCATGAATAGAAT,2.99
5,GCTCTTAGTTGAAAGGGCAACCGAATGATTCTCG,0.445
6,AGTCAAAGTTCATCGAGGTAACGTAAGATATGCT,6.17
7,ACCCGGAGGACAAAGGTCAGAGCTACGCCAGTGA,3.2
8,CAAACTAGGTCGAGGTCAAAGTCGGTTTGTGCCA,5.52
9,GCTATTAGTTGAAAGGGCAACGGAATGATTCTCG,0.383
10,CGTCCAAGGTCAAGATCAGTGAAAGAGACTCGAA,3.61
11,TCTTGTAGATCAGCAGGTTAAGACAGCTGGCCAA,0.176
12,ATCGGAAGGTCGACGAGGTGAGTATACACCGTTT,3.87
13,CAAACTCGGTCAAGAGGTCAAAGTCCGCTTCCCG,5.41
14,ATCGAAAGGTCTAGGTGAGTATAGAGAAAGGGAA,0.435
15,AGAACGAGGGCAATCAGTTGATAGCACGGGTGGC,2.58
16,GCTATTCGTTGAAAGGGCAACCGAATGATTCTCG,0.306
17,CCTGCTAGGTCAATGGTCAGCCAAAGCAGCTCGC,0.672
18,CGGCAAAGTTCAAGGTAACGTAACAGAAAGCAGC,3.52
19,CCTAGAAGGCCAATCTGGGTCACTCAAGGCTTGA,1.39
20,TCAGACACGTGAAGGTAACTCAGGTACGCAGTCG,0.881
